# The entries come from a sample that favours hits as a whole.
# Dicer processing: inhibitors of Dicer pre-microRNA processing, primary screen, biochemical, cat-ELCCA, chemiluminescence; Endoribonuclease Dicer (Homo sapiens), Q9UPY3; cat-ELCCA pre-miR-21 Dicer processing; hits give high values; z-score at 25 µM; actives 6% (n = 47,000); in the data active = z-score above about 3, passing the limit was not always enough;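 note: plate controls were vehicle for no effect and no enzyme for full effect; higher signal means more uncleaved substrate so more Dicer inhibition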
# The depositor's hits bear a star.
SMILES,Dicer processing
Oc1ccccc1-c1ccnc2cc(-c3ccccc3)nn12,4.43*
CC(C)NC(=O)C(=O)NCC1CCCO1 (stereo unspecified),0.7
CC(C)c1nnc(NC(=O)CCCC(=O)O)s1,-1.03
Nc1cc(Cc2cc(N)cc(C(F)(F)F)c2)cc(C(F)(F)F)c1,0.5
O=C(O)c1cn(CCOc2ccc(Cl)cc2)c2ccccc12,1.42
CN1CCN(C(c2ccccc2)c2ccc(Cl)cc2)CC1 (stereo unspecified),-0.11
Cc1nn2c3c(cnc2c1-c1ccccc1)C(=O)CC(c1ccc(F)cc1)C3 (stereo unspecified),-0.43
O=C(CCCOc1ccccc1)Nc1ncn[nH]1,0.48
CC1=C(C(=O)Nc2cccc(F)c2)C(c2ccsc2)C2=C(CC(C)(C)CC2=O)N1 (stereo unspecified),3.74*
O=C(NNc1nc(-c2cc3ccccc3o2)cs1)c1ccc(Cl)cc1,8.03
CCc1nc2ccccc2n2cc3c(=O)n(C)c(=O)n(C)c3c12,0.3
CCCCN1CC(C(=O)OCC)=C(O)C1=O,-0.89
CC(C)CC(NC(=O)Cc1ccsc1)C(=O)NN (stereo unspecified),-2.81
CN(C)C(=S)Cc1ccc(Cl)cc1,0.76
O=C(O)CN1C(c2ccccc2O)Nc2ccc(Br)cc2C1c1ccccc1 (stereo unspecified),3.15*
COC(=O)CN(C#N)c1nc(C)cc(OC)n1,-0.77
O=C1Sc2ccc(S(=O)(=O)Nc3ccc(Br)cc3)c3cccc1c23,3.26*
CC(C)C(=O)N1c2ccccc2NC2=C(C(=O)CC(C)(C)C2)C1c1cccc(F)c1 (stereo unspecified),-0.74
O=C(CSc1n[nH]c(=O)n1-c1cccc(F)c1)Nc1cc(Cl)cc(Cl)c1,0.29
Cc1ccc(N2C(=O)c3oc4ccccc4c(=O)c3C2c2cccc(Br)c2)nc1 (stereo unspecified),2.88
CCCCOC(=O)C1=C(C)NC2=C(C(=O)CC(C)(C)C2)C1c1ccc(C(=O)OC)cc1 (stereo unspecified),-0.14
COC(=O)c1c(NC(=O)C2COc3ccccc3O2)sc2c1CCCC2 (stereo unspecified),0.53
CCSCCOC(=O)C1=C(C)NC2=C(C(=O)CC(c3ccccc3Cl)C2)C1c1cccs1 (stereo unspecified),0.03
O=C(C1CCCN(S(=O)(=O)c2ccc(Cl)cc2)C1)N1CCc2ccccc2C1 (stereo unspecified),-1.17
COC(=O)C1=C(C)N=C2SC(C)C(=O)N2C1c1ccc(Cl)cc1 (stereo unspecified),1.96
SMILES,Dicer processing
COc1cccc(-c2nc(=S)c3c(n2CCCN(C)C)CCCC3)c1,0.49
CCOC(=O)Oc1ccc2c(=O)c(Oc3cc(C)cc(C)c3)coc2c1,0.12
COc1ccc(Cc2nnc(SCc3ccc(C)cc3)o2)cc1,0.03
CCCSc1nnc2c3ccccc3n(CC)c2n1,1.1
O=C(CC1(O)C(=O)N(CCc2ccccc2)c2ccc(Br)cc21)c1ccc2c(c1)OCO2 (stereo unspecified),4.07*
O=[N+]([O-])c1cccnc1NC1CCN(Cc2ccccc2)CC1,2.12
O=C(N/N=C/C=C/c1ccccc1)N/N=C/C=C/c1ccccc1,-0.35
CS(=O)(=O)c1scc(-c2ccccc2)c1C#N,-1.08
COc1ccc(C2Nc3ccc(C(=O)c4ccccc4)cc3NC3=C2C(=O)CCC3)c(OC)c1 (stereo unspecified),1.94
CCOC(=O)C(=Cc1cc(C)c(C)o1)C(=O)OCC,0.15
N#Cc1c(-c2ccccc2)nc(N/N=C/c2cccs2)[nH]c1=O,3.79*
COc1ccc(NC(=O)CC2C(=O)NCCN2C(=O)Nc2ccc(OCc3ccccc3)cc2)cc1 (stereo unspecified),1.66
Cc1c(S(=O)(=O)NCc2csc(-c3cccs3)n2)cnn1-c1ccccc1,0.13
Cn1c(=O)c2c(nc(NCCCO)n2Cc2ccccc2F)n(C)c1=O,0.32
Cc1cc(=O)[nH]c(/N=C(\N)Nc2ccc(F)cc2F)n1,-0.36
C=CCN1C(=O)C(O)(CC(=O)c2ccc3c(c2)CCCC3)c2ccccc21 (stereo unspecified),1.27
CCn1c(/C=C/c2ccc3c(c2)OCO3)nc2ccccc2c1=O,5.12*
CCCS(=O)(=O)N1CCN(Cc2cc(Br)ccc2O)CC1,2.6
CCOC(=O)c1ccc2nc(C)c(C)nc2c1,4.76*
Cn1c(=O)c2c(nc(NCCO)n2Cc2cccc3ccccc23)n(C)c1=O,3.08*
Cc1c(C)c(C)c(S(=O)(=O)N2CC(C)OC(C)C2)c(C)c1C (stereo unspecified),-0.05
COc1ccc(C2C(C(=O)OCC3CCCO3)=C(C)NC3=C2C(=O)CC(C)(C)C3)cc1O (stereo unspecified),-0.23
Cc1[nH]c2ccccc2c1C(=O)CSc1nnc(C)n1-c1ccccc1,2.82
CN(C)c1ccc(C2Nc3ccc(C(=O)c4ccccc4)cc3NC3=C2C(=O)CCC3)cc1 (stereo unspecified),5.01*
